Test systems include T-47D breast; BT-549 breast; MDA-MB-435 melanoma; SW-620 colon; MCF7 breast; HCT-116 colon; HCC-2998 colon; KM12 colon.
Test in all cases: NCI-60 one-dose screen, 48 h (100 = growth as untreated, 0 = no growth, -100 = all killed)
What all share (details): 10 µM unless noted

Where “and” joins values, the source holds several entries; their conditions need not be identical. Identical values can stand only once. About 83,000 compounds went through this panel and 20% of them were active in at least one assay; those are over-represented in the sample as a whole.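 Negative percent growth values reflect cell death: -40 means 40% of the cells present at the start died, and -100 means all died.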 Calls of active or inactive are those of the source. The calls were made as follows: active = growth percent below 10; inactive = the rest.

Take `N=C1N=C(N)CS1`: the growth in the assay with T-47D breast was 108% (inactive); in the assay with BT-549 breast, 120% (inactive); in the assay on MDA-MB-435 melanoma, 106% (inactive); with SW-620 colon, 102% (inactive); in the assay on MCF7 breast, 96.8% (inactive); with HCT-116 colon, 107% (inactive). Further, the growth is 110% (inactive) with HCC-2998 colon and 107% (inactive) in the assay with KM12 colon.

`COc1ccc2cc3[n+](cc2c1OC)CCc1cc2c(cc1-3)OCO2`: the growth with T-47D breast is 38.2% (inactive) and 47.4% (inactive); with BT-549 breast, 28.8% (inactive) and 32.3% (inactive); in the assay with MDA-MB-435 melanoma it was 59% (inactive) and 66.2% (inactive); with SW-620 colon, 79.3% (inactive) and 92.3% (inactive); in the assay with MCF7 breast, 61.9% (inactive) and 76.9% (inactive); in the assay on HCT-116 colon, 68.5% (inactive) and 89.6% (inactive). Further, the growth is 56% (inactive) and 96.8% (inactive) with HCC-2998 colon; 40.7% (inactive) and 30.1% (inactive) in the assay with KM12 colon.

For `Cc1cc(C)c(N)c(Br)c1`, the growth with T-47D breast was 98.1% (inactive) and 87.3% (inactive); in the assay with BT-549 breast, 108% (inactive) and 88.8% (inactive); with MDA-MB-435 melanoma it was 114% (inactive) and 104% (inactive); in the assay with SW-620 colon it was 111% (inactive) and 104% (inactive); in the assay with MCF7 breast it was 103% (inactive); with HCT-116 colon it was 110% (inactive) and 95.8% (inactive). For the same molecule, the growth with HCC-2998 colon is 112% (inactive); in the assay on KM12 colon, 106% (inactive) and 102% (inactive).

With `Cc1ccc(S(=O)(=O)NCN2C(=O)c3ccccc3C2=O)cc1`, the growth in the assay with T-47D breast is 110% (inactive); in the assay on BT-549 breast, 101% (inactive); in the assay on MDA-MB-435 melanoma it was 111% (inactive); with SW-620 colon, 108% (inactive); with MCF7 breast it was 95.2% (inactive); with HCT-116 colon it was 98.5% (inactive). In addition, the growth was 99.4% (inactive) in the assay with HCC-2998 colon and 110% (inactive) with KM12 colon.

Turning to `CC(C)Cc1ccc(C(C)C(=O)NCc2ccc(Cn3c(=O)sn(CCCI)c3=O)cc2)cc1` (stereo not given), the growth with T-47D breast is -49.3% (active); with BT-549 breast it was 89.9% (inactive) and -81.9% (active); in the assay with MDA-MB-435 melanoma, 93% (inactive) and -72.6% (active); in the assay on SW-620 colon it was 66.5% (inactive) and -63.2% (active); with MCF7 breast it was 31.7% (inactive) and -61.4% (active); with HCT-116 colon, 82% (inactive) and -72.9% (active). For the same molecule, the growth in the assay with HCC-2998 colon was 91.5% (inactive) and -69.2% (active); with KM12 colon, 99.2% (inactive) and -36.7% (active).

Values taken from PubChem BioAssay (NCI).
